# Source: PubChem
# Only some compounds are listed: those with a hit (about 6.1% of all), similar ones and a draw of the others.
# HepG2 viability: counter-screen for TGF-b inhibitors: cytotoxicity in HepG2 cells. Potency, µM (titrated, usually from 46.1 µM), for the others: at the top dose activity change, negative = cytotoxicity, usual class: cytotoxic. actives 0.76% (n = 410,000). HepG2 CAGA-GFP viability, ATP luminescence, 18 h
#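 CellTiter-Glo luminescence gave cytotoxicity after 18 hours at 37 degrees C. The cells were HepG2 CAGA-GFP in 1% FBS DMEM, stimulated with 500 pg/mL TGF-beta after compound addition. %Activity was normalised to no-cell wells (complete cell-killing) and DMSO (no toxicity), and curves were fitted and classified.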
# RORg inh: inhibitors of mouse ROR gamma transcriptional activity. P51450. Drosophila S2 Gal4-RORgamma UAS-luciferase reporter, 20 h. Potency, µM (doses to about 53.6 µM), inactives show top-dose activity change, negative = inhibition, usual class: inhibitors. actives 5.4% (n = 310,000). AID 2551; further: on the % scale 0 is the no-effect control and ±100 the full control effect; nearly all actives have a fitted effect of over 60% in size
# Target sequence (P51450 whole entry, looked up, the tested form may be a part): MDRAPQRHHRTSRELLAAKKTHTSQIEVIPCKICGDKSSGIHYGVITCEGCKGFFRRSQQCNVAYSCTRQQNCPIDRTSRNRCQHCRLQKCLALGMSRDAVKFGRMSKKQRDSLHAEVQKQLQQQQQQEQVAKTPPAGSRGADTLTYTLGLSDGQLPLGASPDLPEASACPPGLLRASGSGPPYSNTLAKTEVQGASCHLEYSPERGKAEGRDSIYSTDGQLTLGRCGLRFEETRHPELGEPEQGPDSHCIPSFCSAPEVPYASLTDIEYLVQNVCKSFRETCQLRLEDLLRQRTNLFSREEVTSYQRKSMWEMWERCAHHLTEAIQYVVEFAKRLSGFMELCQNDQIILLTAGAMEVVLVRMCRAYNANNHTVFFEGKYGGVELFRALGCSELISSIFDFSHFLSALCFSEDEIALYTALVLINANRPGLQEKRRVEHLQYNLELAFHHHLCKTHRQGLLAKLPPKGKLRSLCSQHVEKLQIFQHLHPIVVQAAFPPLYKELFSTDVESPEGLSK
#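 ROR gamma transcriptional activity was tracked as Gal4-UAS luciferase output in stably transfected Drosophila Schneider cells, with compound added 1 hr before 700 uM copper sulfate induction and a 20 hr ambient-temperature incubation.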
# ATXN viability: reduces viability in counter-screen for ATXN expression inhibitors | S2 cells (HEK-293 line with an ATXN2-luciferase reporter) viability, CellTiter-Fluor protease fluorescence, 24 h | Potency, µM (top dose mostly 56.7 µM), usual class: cytotoxic | actives 0.49% (n = 400,000) | AID 651635; further: nearly all actives have a fitted effect of over 40% in size
# TGFb SMAD3 inh: blocks TGF-b signaling | actives 1.2% (n = 410,000) | HepG2 CAGA-GFP TGF-b/SMAD3 reporter, GFP fluorescence, 18 h; TGF-beta stimulated, 500 pg/mL final | AID 588855 | Potency, µM (series often up to 46.1 µM), for inactives: top-dose activity, negative = inhibition, hits mostly inhibitors; further: on the % scale 0 is the no-effect control and ±100 the full control effect; nearly all actives have a fitted effect of over 65% in size
#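 Per well, imaged GFP fluorescence of HEPG2 CAGA-GFP cells gives the signal; cells get compound, then TGF-beta (500 pg/mL final), 18 h at 37 degrees C; %Activity versus -TGF-beta and +DMSO controls.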
# ATXN2 expr inh: reduces ATXN2 reporter expression in HEK-293 cells; HEK-293 ATXN2-luciferase reporter, luminescence, 24 h; Potency, µM (highest dose often 57 µM), without a hit: top-dose activity change, negative = inhibition, usual class: inhibitors; actives 0.72% (n = 360,000); further: on the % scale 0 is the no-effect control and ±100 the full control effect; nearly all actives have a fitted effect of over 55% in size
#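 ATXN2-luciferase reporter cells (luciferase flanked by upstream and downstream ATXN2 gene portions) were treated 24 h at 37 °C with compounds at up to 57 uM. SteadyGlo luminescence gave expression; GF-AFC fluorescence gave viability.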
# VP16 counter: inhibits Gal4-VP16 luciferase reporter, ROR gamma counter-screen; Drosophila S2 Gal4-VP16 UAS-luciferase, luminescence, 20 h; actives 3.5% (n = 310,000); Potency, µM (doses to about 53.6 µM), without a hit: at the highest dose activity, negative = inhibition, usual class: inhibitors;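 further: Gal4-VP16 expression switched on by copper sulfate through the metallothionein promoter; on the % scale 0 is the no-effect control and ±100 the full control effect; nearly all actives have a fitted effect of over 50% in size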
# Starred values were filed as active, the others as inactive; i = inactive; ? = inconclusive; . = no result given; [ ] = another dose, or the depositor's remark. The call rests on the fitted dose curve; in most records, active means well fitted curve in the direction sought with a large enough effect; inconclusive means small, poorly fitted or top-dose-only effect, or another doubt; inactive means no such curve, though single readings can be large; an effect the other way counts as inactive or inconclusive. Potency means the concentration at half of the fitted maximal effect.
SMILES,HepG2 viability,RORg inh,ATXN viability,TGFb SMAD3 inh,ATXN2 expr inh,VP16 counter
CC(C)OC(=O)c1ccc(NC(=S)NC(=O)c2cncc(Br)c2)cc1,-4%,2.2µM*,i,-2%,8%,2.8µM*
CC(C)NC(=S)NNC(=O)C12CC3CC(CC(C3)C1)C2,-27%,34%,i,-4%,2%,-18%
O=C(CC1C(=O)N(c2ccc(Cl)cc2)C(=S)N1CCc1ccncc1)Nc1ccc(F)cc1 (centres undefined),11µM*,6%,i,?,?,?
COc1ccccc1CCc1nc2ccccc2n1C1CCN(C(=O)c2cc(C)nn2C)CC1,.,.,i,.,.,.
Cc1cccc2cc(CN(C(=O)c3ccc(N4CCCCC4)cc3)C3CC3)c(N3CCC(O)CC3)nc12,.,.,i,.,.,.
COc1cc(CCC(=O)Nc2ccc(Br)c(C(F)(F)F)c2)cc(OC)c1OC,-47%,28%,i,16µM*,-16%,?
COc1cc(C(=O)NS(=O)(=O)c2ccccc2C)ccc1Cc1cn(C)c2ccc(NC(=O)OC3CCCC3)cc12,.,?,i,.,39µM*,-19%
CC1(C)S[C@H]2[C@H](NC(=O)[C@@H](N)c3ccc(O)cc3)C(=O)N2[C@@H]1C(=O)O,.,.,.,.,4%,.
COC(=O)C(CCSC)NC(=O)c1cc2c(n(-c3ccc(C)cc3)c1=O)CC(C)(C)CC2=O (centres undefined),-18%,.,i,-24%,1%,.
O=c1c2sccc2n(Cc2cc(=O)n3ccccc3n2)c(=O)n1-c1cccc(C(F)(F)F)c1,1%,.,.,-5%,.,.
O=S(=O)(NCCc1csc2nc(-c3ccc(Cl)cc3)nn12)c1ccc(Oc2ccccc2)cc1,-4%,.,.,0%,.,.
COCCCN(C(=S)NC(=O)c1ccc(Br)cc1)c1c(N)n(Cc2ccccc2)c(=O)[nH]c1=O,4%,10µM*,?,0%,-1%,3%
Cn1cc(C(=O)c2ccc(Cl)cc2Cl)cc1C(=O)N/N=C(\N)COc1cccc(C(F)(F)F)c1,-41%,2.2µM*,?,?,?,2µM*
O=C(CCCSc1nc2ccccc2[nH]1)NCc1ccccc1,8%,12%,i,-4%,5%,0%
CC(C)C[C@H](NC(=O)c1nc[nH]c1C(=O)NCC(=O)OCc1ccccc1)C(=O)OC(C)(C)C,-32%,13µM*,i,?,-13%,?
COC(=O)c1cccc(NC(=S)NCCC2=CCCCC2)c1,-23%,3.2µM*,i,0%,-16%,?
CC(C)C[C@H](NC(=O)c1[nH]cnc1C(=O)N[C@@H](C)C(=O)OCc1ccccc1)C(=O)OC(C)(C)C,-31%,7.1µM*,?,?,?,16µM*
CCOC(=O)[C@H](CCc1ccccc1)N[C@@H](C)C(=O)N(CC(=O)O)C1Cc2ccccc2C1,.,.,i,.,-4%,.
Fc1cccc(NC(=S)NCc2ccc(Cl)cc2)c1,0%,6.3µM*,i,-29%,0%,18µM*
O=C(CC12CC3CC(CC(C3)C1)C2)N/N=C/c1ccc([N+](=O)[O-])o1,-43%,10µM*,i,?,-2%,?
Cc1ccc(C)c(N2CCN(C(=O)c3cc(S(=O)(=O)N4CCCCC4)cn3C)CC2)c1,1%,.,i,16%,5%,.
NC(=O)CSc1cn(Cc2cccc(F)c2)c2ccccc12,-1%,9%,i,-1%,-14%,-10%
CCCn1c(=O)c(C(=O)NNC(=O)Cc2ccccc2)c(O)c2ccccc21,-6%,-21%,i,-3%,-22%,-5%
COc1cccc(/C=N/NC(=O)C(=O)N2CCCCCC2)c1O,-26%,7.9µM*,i,-11%,-33%,10µM*
CCCCCCC[C@@H](C/C=C/CCC(=O)N(C)C/C(=C/Cl)C/C(=C\C(=O)N1C[C@H](O)CC1=O)OC)OC,-104%,.,?,16µM*,?,.
SMILES,HepG2 viability,RORg inh,ATXN viability,TGFb SMAD3 inh,ATXN2 expr inh,VP16 counter
CCc1ccccc1S(=O)(=O)Cc1ccc(C(=O)NCCc2ccc(C)cc2)o1,-21%,.,?,-14%,?,.
CCCn1c2ccccc2c2cnn(CC(=O)N(C)c3ccc(F)cc3)c(=O)c21,-22%,.,i,7%,-3%,.
O=C(CCCN1C(=O)/C(=C\c2ccccc2)SC1=S)Nc1ccc(O)cc1,-7%,2µM*,i,?,18%[11.3 µM],1.8µM*
CCC(=O)Nc1ccccc1C(=O)OCC(=O)c1ccccc1,-9%,10µM*,i,?,79%,-26%
CC1=C(\C=C/C(C)=C/C=C\C(C)=C\C(=O)O)C(C)(C)CCC1,.,?,i,.,.,-7%
COC(=O)c1ccccc1NC(=S)NC(=O)COc1ccc(C)cc1,-6%,.,i,15%,16%,.
CSCC[C@@H](C(=O)NCCCCCCCCCCC(=O)N1CCN(C(=O)OC(C)(C)C)CC1)n1cc(CCO)nn1,-7%,.,?,-27%,?,.
CCn1c(N)[n+](CC(=O)Nc2ccc(SC(F)F)cc2)c2ccccc21,14µM*,16%,i,?,?,-4%
NC(Cc1ccc(C(F)(F)F)cc1)c1csc(Nc2ccc(C(=O)NCCCO)cn2)n1 (centres undefined),-91%,.,?,?,?,.
O=C(Nc1cccc(Oc2ccc(C(=O)O)c(C(=O)O)c2)c1)c1ccc(-c2ccccc2)cc1,-11%,?,i,-2%,-30%,?
Cc1ccc(S(=O)(=O)NCc2ccccn2)c(C)c1,30%,?,i,5%,-2%,4%
CC(=O)N1N=C2c3ccccc3CCC2C1c1ccc(F)cc1 (centres undefined),-26%,22%,.,?,1%,4%
Nc1cccc(-c2nc3ccccc3s2)c1,-34%,?,?,-5%,62%,-29%
FC(F)Sc1ccc(NC(=S)NC(c2ccccc2)c2ccccc2)cc1,11µM*,7.1µM*,?,5.6µM*,.,?
O=C(CCl)N=c1sccn1Cc1ccccc1Cl,10µM*,?,.,11µM*,?,?
CCOc1ccc(-c2cc(C(=O)Nc3ccc(NC(C)=O)cc3)no2)cc1,-12%,.,.,-29%,.,.
COc1cccc(C2=NNC(=NCc3ccccc3)SC2)c1,1%,8.9µM*,i,?,6%,5%
CN[C@H]1C[C@H]2c3[nH]c4ccc(-c5ccc(OC)cc5)cc4c3CCN2C(=O)[C@H]1[C@H](C)O,14µM*,.,?,16µM*,18µM*,.
O=C1NCCN(Cc2ccc(F)cc2)C1=O,3%,.,i,-4%,9%,.
Cc1cccc(NC(=S)NN(Cc2ccccc2)c2ccccc2)c1C,-22%,3.5µM*,i,-7%,-14%,3.5µM*
